# doi:10.1101/2024.03.05.583629
# Molecular target: pT7_6His-AlfaTag-HOXD13 (human, UniProt P35453 263-343)
# Assay: PADIT-seq
# Details: dsDNA, one strand shown
# Sequence of pT7_6His-AlfaTag-HOXD13 (P35453 263-343): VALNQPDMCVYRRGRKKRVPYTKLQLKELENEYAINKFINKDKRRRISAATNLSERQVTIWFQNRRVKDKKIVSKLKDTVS
row,Sequence,binding signal [log2FC]
1,CTCGAGGATATCAAGATCTGGCCTCGGCGTTTTACATGGAACCTCTAGCTAGCCGACTCACTATAGGGATAATCGCCCTGAGCAAAGACC,2.03 ± 0.0856
2,CTCGAGGATATCAAGATCTGGCCTCGGCCGCCCAGTCGGAACCTCTAGCTAGCCGACTCACTATAGGGATAATCGCCCTGAGCAAAGACC,-0.955 ± 0.134
3,CTCGAGGATATCAAGATCTGGCCTCGGCTTTTTAAGAGGAACCTCTAGCTAGCCGACTCACTATAGGGATAATCGCCCTGAGCAAAGACC,2.84 ± 0.0822
4,CTCGAGGATATCAAGATCTGGCCTCGGCGGCATAAAAGGAACCTCTAGCTAGCCGACTCACTATAGGGATAATCGCCCTGAGCAAAGACC,0.675 ± 0.0684
5,CTCGAGGATATCAAGATCTGGCCTCGGCCTTTTAAGCGGAACCTCTAGCTAGCCGACTCACTATAGGGATAATCGCCCTGAGCAAAGACC,0.916 ± 0.0855
6,CTCGAGGATATCAAGATCTGGCCTCGGCTGATGGGCGGGAACCTCTAGCTAGCCGACTCACTATAGGGATAATCGCCCTGAGCAAAGACC,-0.976 ± 0.109
7,CTCGAGGATATCAAGATCTGGCCTCGGCAGAGTAAAAGGAACCTCTAGCTAGCCGACTCACTATAGGGATAATCGCCCTGAGCAAAGACC,0.253 ± 0.1
8,CTCGAGGATATCAAGATCTGGCCTCGGCGTTTTACACGGAACCTCTAGCTAGCCGACTCACTATAGGGATAATCGCCCTGAGCAAAGACC,2.15 ± 0.0769
9,CTCGAGGATATCAAGATCTGGCCTCGGCTACCTAAAAGGAACCTCTAGCTAGCCGACTCACTATAGGGATAATCGCCCTGAGCAAAGACC,-0.459 ± 0.127
10,CTCGAGGATATCAAGATCTGGCCTCGGCATTTTACGCGGAACCTCTAGCTAGCCGACTCACTATAGGGATAATCGCCCTGAGCAAAGACC,2.16 ± 0.0812
11,CTCGAGGATATCAAGATCTGGCCTCGGCCGCGTGCGCGGAACCTCTAGCTAGCCGACTCACTATAGGGATAATCGCCCTGAGCAAAGACC,-0.99 ± 0.127
12,CTCGAGGATATCAAGATCTGGCCTCGGCCGAATAAAAGGAACCTCTAGCTAGCCGACTCACTATAGGGATAATCGCCCTGAGCAAAGACC,1.27 ± 0.0923
13,CTCGAGGATATCAAGATCTGGCCTCGGCATTCTAAAAGGAACCTCTAGCTAGCCGACTCACTATAGGGATAATCGCCCTGAGCAAAGACC,-0.358 ± 0.0968
14,CTCGAGGATATCAAGATCTGGCCTCGGCATAATAAAAGGAACCTCTAGCTAGCCGACTCACTATAGGGATAATCGCCCTGAGCAAAGACC,2.68 ± 0.0776
15,CTCGAGGATATCAAGATCTGGCCTCGGCTTTTTACTAGGAACCTCTAGCTAGCCGACTCACTATAGGGATAATCGCCCTGAGCAAAGACC,3.21 ± 0.0865
16,CTCGAGGATATCAAGATCTGGCCTCGGCCCTATAAAAGGAACCTCTAGCTAGCCGACTCACTATAGGGATAATCGCCCTGAGCAAAGACC,2.89 ± 0.0925
17,CTCGAGGATATCAAGATCTGGCCTCGGCCAAATAAAAGGAACCTCTAGCTAGCCGACTCACTATAGGGATAATCGCCCTGAGCAAAGACC,2.65 ± 0.0828
18,CTCGAGGATATCAAGATCTGGCCTCGGCCCAGTAAAAGGAACCTCTAGCTAGCCGACTCACTATAGGGATAATCGCCCTGAGCAAAGACC,2.32 ± 0.0885
19,CTCGAGGATATCAAGATCTGGCCTCGGCTTTTTACGGGGAACCTCTAGCTAGCCGACTCACTATAGGGATAATCGCCCTGAGCAAAGACC,3.16 ± 0.0883
20,CTCGAGGATATCAAGATCTGGCCTCGGCCATCTAAAAGGAACCTCTAGCTAGCCGACTCACTATAGGGATAATCGCCCTGAGCAAAGACC,-0.085 ± 0.105
21,CTCGAGGATATCAAGATCTGGCCTCGGCTCATTAAAAGGAACCTCTAGCTAGCCGACTCACTATAGGGATAATCGCCCTGAGCAAAGACC,2.97 ± 0.0761
22,CTCGAGGATATCAAGATCTGGCCTCGGCGGTGTAAAAGGAACCTCTAGCTAGCCGACTCACTATAGGGATAATCGCCCTGAGCAAAGACC,0.668 ± 0.0814
23,CTCGAGGATATCAAGATCTGGCCTCGGCTTGATAAAAGGAACCTCTAGCTAGCCGACTCACTATAGGGATAATCGCCCTGAGCAAAGACC,0.619 ± 0.0899
24,CTCGAGGATATCAAGATCTGGCCTCGGCAAAATAAAAGGAACCTCTAGCTAGCCGACTCACTATAGGGATAATCGCCCTGAGCAAAGACC,1.46 ± 0.0905
25,CTCGAGGATATCAAGATCTGGCCTCGGCCTTTTAGCGGGAACCTCTAGCTAGCCGACTCACTATAGGGATAATCGCCCTGAGCAAAGACC,0.142 ± 0.0994
26,CTCGAGGATATCAAGATCTGGCCTCGGCGCGTGGAAGGGAACCTCTAGCTAGCCGACTCACTATAGGGATAATCGCCCTGAGCAAAGACC,-0.832 ± 0.125
